Screens deposited in PubChem BioAssay by The Scripps Research Institute Molecular Screening Center.
In the library only some 2.5% were active in any assay of this set; here they are far more common.
MBD2 DNA inh = MBD2-methylated oligo binding inhibition. actives 0.31% (n = 370,000). inhibition, % at 4.4 µM. TR-FRET, MBD2 binding to methylated oligonucleotide; in the data active = inhibition above about 13%
LEDGF integ inh = blocks HIV-1 LEDGF/p75-dependent DNA integration. TR-FRET IN-LEDGF/p75 DNA integration, Eu/Cy5. inhibition, % at 3.7 µM. actives 0.64% (n = 370,000). AID 743269;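 active = inhibition above the screen-wide mean plus 3 SD, cut at about 13% in these data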;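 also: signal is the Cy5 over europium emission ratio at 671 and 618 nm; 0% = plate median of compound wells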
UHRF1 MBD2 ctr = human UHRF1 methylated DNA binding inhibitors; actives 0.75% (n = 370,000); Q96T88; UHRF1 binding to methylated oligo, TR-FRET; inhibition, % at 4.4 µM; in the data active = inhibition above about 21%;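 also: UHRF1 SRA domain binding a hemimethylated CpG hairpin DNA probe; 0% = median of test compound wells and 100% = reference inhibitor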
PRMT1 inh = inhibitors of human PRMT1; Q99873; recombinant PRMT1, activity-based probe fluorescence polarization; inhibition, % at 2.79 µM; actives 1.3% (n = 370,000); AID 652257;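 active = inhibition above about 21% made by adding two undisclosed values, limit read from the data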
Target sequence (Q99873 whole entry, looked up): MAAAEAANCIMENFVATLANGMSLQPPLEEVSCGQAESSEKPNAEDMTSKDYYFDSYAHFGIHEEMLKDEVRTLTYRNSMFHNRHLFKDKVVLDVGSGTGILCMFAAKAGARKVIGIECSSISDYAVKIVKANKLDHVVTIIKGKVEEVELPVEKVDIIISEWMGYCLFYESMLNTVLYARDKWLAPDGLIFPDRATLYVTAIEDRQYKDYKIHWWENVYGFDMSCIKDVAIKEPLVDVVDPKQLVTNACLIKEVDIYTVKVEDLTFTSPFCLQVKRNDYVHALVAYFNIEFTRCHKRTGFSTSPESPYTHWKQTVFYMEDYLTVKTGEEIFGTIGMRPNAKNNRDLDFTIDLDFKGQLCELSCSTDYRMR
* hit, by the source's call.

For Cc1ccc(C(=O)c2coc3cc([N+](=O)[O-])c(O)c([N+](=O)[O-])c23)cc1 the results were MBD2 DNA inh -10, LEDGF integ inh 5, UHRF1 MBD2 ctr -3 and PRMT1 inh 26*.
Screening COc1cc(C(=O)N2CCN(S(=O)(=O)c3cccs3)CC2)cc(OC)c1C returned MBD2 DNA inh 7, LEDGF integ inh 0, UHRF1 MBD2 ctr 24* and PRMT1 inh -2.
`CCN(C(=O)COC(=O)C1CCN(S(=O)(=O)c2ccc3c(c2)OCCO3)CC1)C1CCCCC1` gave MBD2 DNA inh 0, LEDGF integ inh -3, UHRF1 MBD2 ctr 3 and PRMT1 inh 6.
Screening O=C(NCc1ccccc1)c1nc(S(=O)(=O)Cc2ccccc2)ncc1Cl returned MBD2 DNA inh 4, LEDGF integ inh -2, UHRF1 MBD2 ctr 3 and PRMT1 inh 23*.
Screening O=C1OC(c2ccccc2)Sc2ccccc21 (stereo not given) returned MBD2 DNA inh -1, LEDGF integ inh -1, UHRF1 MBD2 ctr 1 and PRMT1 inh 19.
For CN(C)c1ccc2c(O)cc(=O)n(C)c2c1 the results were MBD2 DNA inh -6, LEDGF integ inh -1, UHRF1 MBD2 ctr -10 and PRMT1 inh 3.
Screening COc1ccc2c(c1OC)C(=O)N(c1ccc(OCc3ccccc3)cc1)C2=O returned MBD2 DNA inh 6, LEDGF integ inh 2, UHRF1 MBD2 ctr 4 and PRMT1 inh 3.
For O=[N+]([O-])c1ccc(CSc2nnc3ccccn23)cc1 the results were MBD2 DNA inh -2, LEDGF integ inh 0, UHRF1 MBD2 ctr 1 and PRMT1 inh 1.
`COC(=O)c1ccc2c(c1)SC1=C(CCCC1=O)N2` gave MBD2 DNA inh -25, LEDGF integ inh 3, UHRF1 MBD2 ctr -16 and PRMT1 inh 25*.
For Cc1c(C(Nc2ccccn2)c2ccc(Cl)cc2)c(=O)n(-c2ccccc2)n1C (stereo not given) the results were MBD2 DNA inh -1, LEDGF integ inh 2, UHRF1 MBD2 ctr -1 and PRMT1 inh -2.
`Cc1cccc(C)c1NC(=O)CSCC(=O)O` gave MBD2 DNA inh -2, LEDGF integ inh 3, UHRF1 MBD2 ctr 3 and PRMT1 inh 3.
Screening CCOC(=O)c1c(C)c(C(=O)N(C)C2CCCCC2)c(C)n1C returned MBD2 DNA inh -2, LEDGF integ inh 8, UHRF1 MBD2 ctr 0 and PRMT1 inh 1.
`Nc1nonc1-n1nnc(C(=O)N/N=C/c2cccnc2)c1CSC1=NCCS1` gave MBD2 DNA inh -3, LEDGF integ inh -1, UHRF1 MBD2 ctr -1 and PRMT1 inh 47*.
COc1ccc(OCC(=O)OC(C)CN2CCOCC2)cc1 (stereo not given) was read as MBD2 DNA inh -6, LEDGF integ inh -7, UHRF1 MBD2 ctr -4 and PRMT1 inh -2.
`NC(=S)NN=CCn1cc([N+](=O)[O-])c(=O)[nH]c1=O` gave MBD2 DNA inh -3, LEDGF integ inh -2, UHRF1 MBD2 ctr -3 and PRMT1 inh 24*.
CCOC(=O)c1c(C)[nH]c(C)c1C(=O)CSc1nc2ccccc2c(=O)n1-c1ccccc1C was read as MBD2 DNA inh 11, LEDGF integ inh 3, UHRF1 MBD2 ctr 21* and PRMT1 inh 0.
`Cc1ccc(NC(=O)c2sc3nc(N4CCOCC4)c4c(c3c2N)CC(C)(C)OC4)cc1` gave MBD2 DNA inh -2, LEDGF integ inh 0, UHRF1 MBD2 ctr 2 and PRMT1 inh 22*.
`CCn1c(C(=O)NCCCN2CCc3ccccc3C2)cc2sccc21` gave MBD2 DNA inh 1, LEDGF integ inh -1, UHRF1 MBD2 ctr 2 and PRMT1 inh 0.
Screening COc1cc2ccc(NC(C)=O)cc2cc1OC returned MBD2 DNA inh 3, LEDGF integ inh -2, UHRF1 MBD2 ctr 0 and PRMT1 inh 0.
For CCOC(=O)COc1ccc(S(=O)(=O)N2CCN(c3ccc(OC)cc3)CC2)cc1 the results were MBD2 DNA inh 8, LEDGF integ inh 0, UHRF1 MBD2 ctr 37* and PRMT1 inh 4.
For Cc1ccc(CNC(=O)CN2C(C)CCCC2C)cc1 (stereo not given) the results were MBD2 DNA inh -2, LEDGF integ inh 4, UHRF1 MBD2 ctr 49* and PRMT1 inh -5.
For Cc1sc2nc(CSC(C)C(=O)NC3(C#N)CCCCC3)[nH]c(=O)c2c1C (stereo not given) the results were MBD2 DNA inh -5, LEDGF integ inh -4, UHRF1 MBD2 ctr -3 and PRMT1 inh 16.
`CC(C)CN1CN2Cc3ccccc3C2CS1(=O)=O` (stereo not given) gave MBD2 DNA inh 4, LEDGF integ inh -2, UHRF1 MBD2 ctr -1 and PRMT1 inh 5.
